Experimental data as given in PubChem BioAssay (Tox21).
Records with an inconclusive call do not appear. Calls of active or inactive are those of the source. Unless noted, the call rests on the fitted dose curve.

Assays:
[1] = qHTS assay to identify small molecule agonists of the vitamin D receptor (VDR) signaling pathway - cell viability counter screen (AID 743224; active means well fitted curve in the direction sought with a large enough effect in the repeat runs; an effect the other way counts as inactive or inconclusive; further: series mostly up to about 63 µM; nearly all actives have a fitted effect of over 50% in size)
Procedure, shortened: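 VDR-bla cells were preincubated 4 h at 37C/5% CO2, then exposed to compounds for 16 h. After the 2 h room-temperature bla FRET read, CellTiter-Glo was added to the same wells and luminescence read after 30 min.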

[2] = qHTS assay to identify small molecule antagonists of the vitamin D receptor (VDR) signaling pathway - cell viability counter screen (AID 743225; active means well fitted curve in the direction sought with a large enough effect in the repeat runs; an effect the other way counts as inactive or inconclusive; further: nearly all actives have a fitted effect of over 50% in size)
Procedure, shortened: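 Same-well multiplex: following 16 h treatment of HEK 293T cells carrying a UAS-driven beta-lactamase reporter with compound and agonist (3 nM final), and a 2 h FRET substrate step, CellTiter-Glo was added and luminescence read after 30 min.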

[3] = qHTS assay to identify small molecule agonists of the NFkB signaling pathway (AID 1159509; active means well fitted curve in the direction sought with a large enough effect in the signal ratio in the repeat runs, not every such curve was filed as active; the % refers to the signal ratio; further: series mostly up to about 61 µM)
Procedure, shortened: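 NFkB-bla ME-180 cells carry a beta-lactamase reporter under an NF-kB response element. They were plated overnight, then exposed to compounds for 5 h at 37 C. Read-out is LiveBLAzer FRET after 1.5 hr at room temperature (405 nm excitation; 460/530 nm emission).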

[4] = qHTS assay to identify small molecule agonists of the NFkB signaling pathway - cell viability counter screen (AID 1159515); further: series mostly up to about 61 µM; nearly all actives have a fitted effect of over 55% in size
Procedure, shortened: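 NFkB-bla ME-180 cells, 2,000/well, were plated overnight at 37 C, 5% CO2, then exposed to compounds in DMSO for 5 hr. After the bla FRET read, CellTiter-Glo was added to the same wells; luminescence was read after 30 min at room temperature.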

[5] = qHTS assay to identify small molecule agonists of the endoplasmic reticulum stress response signaling pathway (AID 1159516; active means well fitted activation curve with a large enough effect in the signal ratio in the repeat runs, not every such curve was filed as active; the % refers to the signal ratio)
Procedure, shortened: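 CellSensor ESRE-bla HeLa cells, carrying a beta-lactamase reporter driven by the ER stress response element, were plated overnight and exposed to compounds for 5 hr at 37 C. Reporter activity was read as FRET substrate fluorescence after 2 hr at room temperature.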

[6] = qHTS assay to identify small molecule agonists of the endoplasmic reticulum stress response signaling pathway - cell viability counter screen (AID 1159517); further: series mostly up to about 61 µM; nearly all actives have a fitted effect of over 50% in size
Procedure, shortened: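 HeLa cells carrying an ESRE-driven beta-lactamase reporter receive compound for 5 hr at 37 C. Cell viability is then gauged with CellTiter-Glo by luminescence, 30 min at room temperature.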

[7] = qHTS assay to identify small molecule antagonists of the retinoid-related orphan receptor gamma (ROR-gamma) signaling pathway - cell viability counter screen (AID 1159520; active means well fitted curve in the direction sought with a large enough effect in the repeat runs; an effect the other way counts as inactive or inconclusive; further: nearly all actives have a fitted effect of over 50% in size)
Procedure, shortened: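 Cytotoxicity was read from cellular ATP (CellTiter-Glo luminescence) after 16 hr at 37 C with 1 uM doxycycline induction. The inducer was added 2 hr after compound transfer to Tet-on ROR gamma CHO cells.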

[8] = biological target: Nuclear receptor ROR-gamma (Homo sapiens) (UniProt P51449); test: qHTS assay to identify small molecule antagonists of the retinoid-related orphan receptor gamma (ROR-gamma) signaling pathway (AID 1159521; active means well fitted curve in the direction sought with a large enough effect in the repeat runs; an effect the other way counts as inactive or inconclusive)
Procedure, shortened: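 Inducible-expression reporter assay: doxycycline (1 uM final) switched on RORγ in CHO cells bearing a ROR response element-luciferase construct, with test compounds present from 2 h beforehand. Decreased luminescence after 16 h defined antagonist activity.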

[9] = qHTS assay to identify small molecule agonists of the AP-1 signaling pathway - cell viability counter screen (AID 1159525); further: nearly all actives have a fitted effect of over 55% in size
Procedure, shortened: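 Luminescent ATP readout (Cell Titer Glo, 30 min RT), normalised to DMSO and tetra n-octyl ammonium bromide controls. Cells were ME-180 AP-1-bla in 0.5% dialyzed FBS Opti-MEM, with a 5 h, 37 °C compound exposure.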

[10] = qHTS assay to identify small molecule agonists of the AP-1 signaling pathway (AID 1159526)

Measured: Potency

CCCN(CCC)CCc1cccc2c1CC(=O)N2
inactive: [1] | [2] | [3] | [4] | [5] | [6] | [7] | [8] | [9] | [10]

CCOC(=O)Nc1ccc(NCc2ccc(F)cc2)nc1N
inactive: [1] | [2] | [3] | [4] | [5] | [6] | [7] | [8] | [9] | [10]

CC(C)=CCCC(C)CC(=O)O (centres undefined)
inactive: [1] | [2] | [3] | [4] | [5] | [6] | [7] | [8] | [9] | [10]

CC(=O)CC(C)C
inactive: [1] | [2] | [3] | [4] | [5] | [6] | [7] | [8] | [9] | [10]

C[C@@H]1CCN(C(=O)[C@H](CCCN=C(N)N)NS(=O)(=O)c2cccc3c2NC[C@H](C)C3)[C@@H](C(=O)O)C1
inactive: [1] | [2] | [3] | [4] | [5] | [6] | [7] | [8] | [9] | [10]

NS(=O)(=O)c1ccccc1Cl
inactive: [1] | [2] | [3] | [4] | [5] | [6] | [7] | [8] | [9] | [10]

CCN(Cc1ccncc1)C(=O)C(CO)c1ccccc1 (centres undefined)
inactive: [1] | [2] | [3] | [4] | [5] | [6] | [7] | [8] | [9] | [10]

CN(C)CCCNCCCN(C)C
inactive: [1] | [3] | [4] | [5] | [6] | [8] | [9] | [10]

CC(=O)OC/C=C(\C)CC/C=C(\C)CCC=C(C)C
inactive: [1] | [2] | [3] | [4] | [5] | [6] | [8] | [9] | [10]

CO[Si](CCCOCC1CO1)(OC)OC (centres undefined)
inactive: [1] | [3] | [4] | [6] | [7] | [8] | [9] | [10]

OCCOc1ccc(OCCO)cc1
inactive: [1] | [3] | [4] | [5] | [6] | [8] | [9] | [10]

CC(=O)OCC(CCn1cnc2cnc(N)nc21)COC(C)=O
inactive: [1] | [3] | [4] | [6] | [7] | [8] | [9] | [10]

CC1=CC(C)C(C=O)CC1 (centres undefined)
inactive: [1] | [3] | [4] | [5] | [6] | [8] | [9] | [10]

O=C(O)COc1nn(Cc2ccccc2)c2ccccc12
inactive: [1] | [3] | [4] | [6] | [7] | [8] | [9] | [10]

CCc1ccc(O)c(OC)c1
inactive: [1] | [3] | [4] | [5] | [6] | [8] | [9] | [10]

C=CCS(=O)(=O)O
inactive: [1] | [2] | [3] | [4] | [5] | [6] | [8] | [9] | [10]

CCCCCCCCCCCCN(CCCCCCCCCCCC)CCCCCCCCCCCC
inactive: [1] | [2] | [3] | [4] | [5] | [6] | [8] | [9] | [10]

O=c1[nH]c(=O)n([C@H]2C[C@H](O)[C@@H](CO)O2)cc1I
inactive: [1] | [2] | [3] | [4] | [5] | [6] | [8] | [9] | [10]

COC(=O)[C@@H](N)Cc1ccc(O)c(O)c1
inactive: [1] | [3] | [4] | [5] | [6] | [8] | [9] | [10]

CCO/C([O-])=N/c1c[n+](N2CCOCC2)no1
inactive: [1] | [3] | [4] | [5] | [6] | [8] | [9] | [10]

COC(=O)NN
inactive: [1] | [2] | [3] | [4] | [5] | [6] | [8] | [9] | [10]

CCCCC/C=C\CCC=O
inactive: [1] | [2] | [3] | [4] | [5] | [6] | [8] | [9] | [10]

Nc1ccccc1S(=O)(=O)O
inactive: [1] | [3] | [4] | [6] | [7] | [8] | [9] | [10]
